PubChem BioAssay (NCATS)
Inconclusive results are not listed. Active and inactive are the calls of the source. Calls come from the whole dose curve; as a rule, active = well fitted cell-killing curve with a large enough effect; inconclusive = small, poorly fitted or top-dose-only effect, or effect the other way; inactive = flat fitted curve, though single readings scatter. Where a SMILES comes first, the peptide text is derived from it.

Columns and labels:
Assay in all cases: Primary qHTS to identify gynecologic anti-cancer compounds using libraries of approved drugs and bioactive compounds (AID 1345084); note: nearly all actives have a fitted effect of over 55% in size
C33A = conditions: Gynecologic cancer cell panel viability, ATPlite luminescence, 48 h; series mostly up to 57.5 µM
Outline: (§1)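 Cell viability after 48 h drug treatment, ATPlite luminescence readout; five doses.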

CAOV3 = conditions: Gynecologic cancer cell panel viability, ATPlite luminescence, 48 h; series mostly up to 57.5 µM
Outline: as §1

CASKI = conditions: Gynecologic cancer cell panel viability, ATPlite luminescence, 48 h; series mostly up to 57.5 µM
Outline: as §1

Es-2 = conditions: Gynecologic cancer cell panel viability, ATPlite luminescence, 48 h; series mostly up to 57.5 µM
Outline: as §1

HeLa = conditions: Gynecologic cancer cell panel viability, ATPlite luminescence, 48 h; series mostly up to 57.5 µM
Outline: as §1

Hek293T = conditions: Gynecologic cancer cell panel viability, ATPlite luminescence, 48 h, control line for the selectivity index; series mostly up to 57.5 µM
Outline: as §1

JEG-3 = conditions: Gynecologic cancer cell panel viability, ATPlite luminescence, 48 h; series mostly up to 57.5 µM
Outline: as §1

OV90 = conditions: Gynecologic cancer cell panel viability, ATPlite luminescence, 48 h; series mostly up to 57.5 µM
Outline: as §1

PA-1 = conditions: Gynecologic cancer cell panel viability, ATPlite luminescence, 48 h; series mostly up to 57.5 µM
Outline: as §1

SKOV3 = conditions: Gynecologic cancer cell panel viability, ATPlite luminescence, 48 h; series mostly up to 57.5 µM
Outline: as §1

Tov-21-G = conditions: Gynecologic cancer cell panel viability, ATPlite luminescence, 48 h; series mostly up to 57.5 µM
Outline: as §1

Tov112D = conditions: Gynecologic cancer cell panel viability, ATPlite luminescence, 48 h; series mostly up to 57.5 µM
Outline: as §1

Measured: Potency

COC(O)(CC(C)C)C1Oc2cc(C)[nH]c(=O)c2O1 (stereo unspecified)
inactive: all assays above

CC1C2=CC(=O)OC2(O)CC2C1CCC1C(C)(C)CCC(O)C21C (stereo unspecified)
inactive: all assays above

COc1ccc(/C=C/C(=O)O[C@@H]2[C@@H](O)[C@@H](O)[C@H](O[C@H]3[C@@H]4C=CO[C@@H](O[C@@H]5O[C@H](CO)[C@@H](O)[C@H](O)[C@H]5O)[C@@H]4[C@@]4(CO)O[C@@H]34)O[C@H]2C)cc1
inactive: all assays above

CCC(C)/C=C(C)/C=C/C1=CC2=C(Cl)C(=O)C(C)(OC(C)=O)C(=O)C2=CN1CCCCC(N)C(=O)O (stereo unspecified)
inactive: all assays above

COC(=O)Cn1nc(-c2cccc(OC)c2)c2ccccc21
inactive: all assays above

CC(O)C1CCC2C3CCC4CC(OC5OC(C(=O)O)C(O)C(O)C5O)CCC4(C)C3CCC12C (stereo unspecified)
inactive: all assays above

CC1=C2C[C@H]3OC(=O)[C@H](O)[C@@]4(O)[C@@H](C)[C@@H](O)[C@H](O)C([C@@]2(C)[C@H](O)[C@@H](O)C1)[C@@]34C (stereo partly specified)
inactive: all assays above

COc1ccc(N2CCN(CCCNC(=O)Cn3c(=O)c4cccn4c4c(C)ccnc43)CC2)cc1
inactive: all assays above

CCC(C)C(C(=O)O)N1Cc2c(OCC=C(C)C)c(C)c(OC)c(C(=O)O)c2C1=O (stereo unspecified)
inactive: all assays above

CC1=CC2=C(C)C(=O)[C@](C)(O)[C@H](O)C2=CO1
inactive: all assays above

O=C(OCC(O)CO[C@@H]1O[C@H](C(=O)O)[C@@H](O)[C@H](O)[C@H]1O)c1ccccc1 (stereo partly specified)
inactive: all assays above

CC1CC(=O)[C@]2(O)C(C(=O)OCCc3ccc(O)c(O)c3)=CO[C@@H](O[C@@H]3O[C@H](CO)[C@@H](O)[C@H](O)[C@H]3O)[C@H]12 (stereo partly specified)
inactive: all assays above

CNC(=O)c1ccc2c(c1)CCO[C@H]2CCN1CCN(c2ccc(C(N)=O)cc2)CC1
inactive: all assays above

CC(C)C1NC(=O)CNC(=O)C2CCCN2C(=O)C(Cc2c[nH]c3ccccc23)NC(=O)CNC(=O)C(Cc2ccc(O)cc2)NC(=O)CNC1=O (stereo unspecified) (cyclo(GVGYGWP); configuration not given here)
inactive: all assays above

CC(C)CC(c1c(O)c(C=O)c(O)c(C=O)c1O)C1CCC(C)(O)C2CC(C(C)(C)O)CCC12C (stereo unspecified)
inactive: all assays above

OC[C@H]1O[C@@H](OCCc2ccccc2)[C@H](O)[C@@H](O)[C@@H]1O
inactive: all assays above

C[C@H]1CC(=O)C2=C(C1)C(O)C(O)[C@@]1(O)[C@H]2C(=O)c2cccc(O)c2[C@@H]1O (stereo partly specified)
inactive: all assays above

C=C1CC[C@H]2[C@@](C)(CCC(O)[C@@]2(C)CO)[C@@H]1/C=C/C(=C\C(=O)O)C(=O)O (stereo partly specified)
inactive: all assays above

C=C(C)[C@@H]1CC[C@]2(C)CC[C@]3(C)C(CCC4[C@@]5(C)CC[C@H](O)C(C)(C)C5CC[C@]43C)C12 (stereo partly specified)
inactive: all assays above

OC[C@H]1O[C@@H](OC[C@H]2O[C@@H](OCc3ccccc3)[C@H](O)[C@@H](O)[C@@H]2O)[C@H](O)[C@@H](O)[C@@H]1O
inactive: all assays above

C=C1CC[C@@H]2[C@](C)(CO)[C@H](O[C@@H]3O[C@H](CO)[C@@H](O)[C@H](O)[C@H]3O)CC[C@@]2(C)[C@@H]1C/C=C1/C(=O)OC[C@H]1O
inactive: all assays above

COc1ccc(-n2c(SCC#N)nc3sc4c(c3c2=O)CCCC4)cc1
inactive: all assays above

Cc1c(F)cc(C(=O)NC2CC2)cc1-c1ccc(C(=O)NCC(C)(C)C)cn1
inactive: all assays above

CC(=O)N[C@H]1[C@H](O[C@H]2CC[C@]3(C)C4CC=C5[C@@H]6CC(C)(C)CC[C@]6(C(=O)O)[C@H](O)C[C@@]5(C)[C@]4(C)CC[C@H]3C2(C)C)O[C@H](CO)[C@@H](O)[C@@H]1O (stereo partly specified)
inactive: all assays above

COc1cc(C(O)C2COC(c3ccc(OC4OC(CO)C(O)C(O)C4O)c(OC)c3)C2CO)ccc1O (stereo unspecified)
inactive: all assays above

COc1ccc(C(=O)OC2C3C=COC(OC4OC(CO)C(O)C(O)C4O)C3C3(CO)OC23)cc1OC (stereo unspecified)
inactive: all assays above

CC/C=C\[C@H](O)[C@H](O)C1=C(C)C(=O)[C@]2(O1)C(=O)N[C@@](O)(C(=O)c1ccccc1)[C@@H]2O
inactive: all assays above

C=C(C)C1Cc2c(ccc3c2OCC(c2ccc(O)cc2O)C3)O1 (stereo unspecified)
inactive: all assays above
